From ChEMBL document CHEMBL4513146, “CO-ADD screening of Karazin Kharkiv National University (Ukraine) compounds”
Measured potencies and affinities stand elsewhere.

These compounds were tested on Candida albicans. Conditions: Concentration 32 ug.mL-1; ASSAY_TEST Inhibition of Fungal Growth; detection method Absorption (OD530).

Compound | Inhibition
CCOc1ccccc1NC(=O)Cn1nc2c(N3CCN(c4ccccc4C)CC3)nccn2c1=O | 21.63%
CCc1ccccc1Sc1nccn2c(=O)n(CC(=O)N3CCN(c4ccccc4F)CC3)nc12 | 4.04%
CCc1ccccc1NC(=O)Cn1nc2cc(C)nc(Nc3ccc(F)cc3)n2c1=O | 29.91%
CCOC(=O)c1ccccc1NC(=O)CSc1nnc2ccc(C(=O)Nc3cccc(F)c3)cn12 | 0.61%
COc1cccc(Cn2nc3n(CCC(=O)NC4CCCCC4)c(=O)c4ccccc4n3c2=O)c1 | 5.45%
Cc1nnc2c(=O)n(CC(=O)Nc3ccccc3F)c3ccccc3n12 | 3.67%
Cc1cc(C)cc(NC(=O)CSc2nnc3c(=O)n(-c4ccc(Br)cc4)ccn23)c1 | 6.21%
CCCc1nnc2c(=O)n(CC(=O)Nc3cccc(C(C)=O)c3)c3ccccc3n12 | 6.89%
O=C(CCc1nnc2ccc(-c3ccc(Cl)cc3)nn12)NCc1ccc(F)cc1Cl | 0.76%
CSc1cccc(NC(=O)Cn2nc3ccc(SC(C)(C)C)nn3c2=O)c1 | 2.25%
Cc1ccc(Sc2nccn3c(=O)n(CC(=O)Nc4ccc(F)c(Cl)c4)nc23)c(C)c1 | 10.6%
O=C(CSc1nnc2ccc(C(=O)Nc3cccc(F)c3)cn12)Nc1ccc(F)c(F)c1 | 5.97%
Cc1ccc(C)c(C(=O)CSc2nnc3c(=O)n(-c4ccc(F)c(F)c4)ccn23)c1 | 4.02%
CCOc1ccc(NC(=O)Cn2nc3ccc(-c4ccc(C)c(C)c4)nn3c2=O)cc1 | 1.39%
Cc1nnc2c(=O)n(CC(=O)NC3CCCC3)c3ccccc3n12 | 0.18%
CCOC(=O)c1ccccc1NC(=O)Cn1nc2ccc(C(=O)Nc3ccc(OC)cc3)cn2c1=O | 25.24%
COc1cccc(Oc2nccn3c(=O)n(CC(=O)NCc4cccs4)nc23)c1 | 0.8%
CC(C)c1ccc(NC(=O)Cn2nc3c(Sc4ccccc4)nccn3c2=O)cc1 | 23.16%
CCc1nnc2c(S(=O)(=O)N(Cc3cccc(F)c3)c3cccc(C)c3)cccn12 | 0.97%
COc1ccc(NC(=O)Cn2nc3c(Sc4cccc(C)c4)nccn3c2=O)cc1Cl | 12.08%

Compound | Inhibition
Cc1ccc(Oc2nccn3c(=O)n(CC(=O)Nc4ccccc4C(F)(F)F)nc23)cc1 | 0.6%
O=C(Cn1nc2ccc(Sc3cccc(F)c3)nn2c1=O)NCc1ccc(C(F)(F)F)cc1 | 1.44%
Cc1ccc(-c2cc3c4nn(CC(=O)Nc5ccc(C)c(Cl)c5)c(=O)n4ccn3n2)cc1C | 8.38%
C=Cc1ccc(CN(c2ccc(C(C)C)cc2)S(=O)(=O)c2cccn3cnnc23)cc1 | 3.5%
CC(C)CCNC(=O)CSc1nnc2c(=O)n(Cc3ccc(F)cc3)ccn12 | 1.44%
COC(=O)c1ccccc1NC(=O)Cn1nc2c(SC3CCCCC3)nccn2c1=O | 1.97%
CCCCc1ccc(NC(=O)CSc2nc3ccccc3n3c(CC)nnc23)cc1 | 1.28%
Cc1cccc(Oc2nccn3c(=O)n(CC(=O)NCCCc4ccccc4)nc23)c1C | 0.59%
O=S(=O)(Nc1ccc2c(c1)OCCO2)c1ccc2nncn2c1 | 2.83%
COc1cc(NC(=O)CSc2nnc3c(=O)n(-c4cccc(F)c4)ccn23)cc(OC)c1 | 13.47%
COc1ccccc1-n1ccn2c(=O)n(Cc3ccc(F)cc3Cl)nc2c1=O | 3.67%
CSc1ccc(CNC(=O)Cn2nc3c(N4CCN(c5ccccc5)CC4)nccn3c2=O)cc1 | 1.95%
CCc1nnc2c(S(=O)(=O)N(Cc3ccc(OC)c(F)c3)c3ccccc3)cccn12 | -1.05%
CCc1nnc2ccc(S(=O)(=O)N(Cc3cccc(OC)c3)c3cccc(F)c3)cn12 | 2.06%
Cc1ccccc1CN(c1ccc(Cl)cc1)S(=O)(=O)c1cccn2c(C)nnc12 | 2.31%
Cc1cccc(Oc2nc3ccccc3n3c(=O)n(CC(=O)Nc4ccc5c(c4)OCCO5)nc23)c1C | -0.7%
CCCN(C)c1nccn2c(=O)n(CC(=O)Nc3cccc(SC)c3)nc12 | 8.61%
CCc1nnc2c(=O)n(CC(=O)Nc3ccc(Br)cc3F)c3ccccc3n12 | 6.85%
O=c1c2sccc2n2c(=O)n(Cc3ccccc3Cl)nc2n1CCc1ccccc1 | 2.07%

The compounds below were run on Cryptococcus neoformans. Conditions: Concentration 32 ug.mL-1; ASSAY_TEST Inhibition of Fungal Growth; detection method Resazurin; Absorption (OD600-OD570); plate type 384well; NBS; CORNING #3640.

Compound | Inhibition
CCOc1ccccc1NC(=O)Cn1nc2c(N3CCN(c4ccccc4C)CC3)nccn2c1=O | -5.29%
CCc1ccccc1Sc1nccn2c(=O)n(CC(=O)N3CCN(c4ccccc4F)CC3)nc12 | -15.46%
CCc1ccccc1NC(=O)Cn1nc2cc(C)nc(Nc3ccc(F)cc3)n2c1=O | -17.34%
CCOC(=O)c1ccccc1NC(=O)CSc1nnc2ccc(C(=O)Nc3cccc(F)c3)cn12 | -6.96%
COc1cccc(Cn2nc3n(CCC(=O)NC4CCCCC4)c(=O)c4ccccc4n3c2=O)c1 | -13.5%
Cc1nnc2c(=O)n(CC(=O)Nc3ccccc3F)c3ccccc3n12 | -6.39%
Cc1cc(C)cc(NC(=O)CSc2nnc3c(=O)n(-c4ccc(Br)cc4)ccn23)c1 | -22.2%
CCCc1nnc2c(=O)n(CC(=O)Nc3cccc(C(C)=O)c3)c3ccccc3n12 | -25.21%
O=C(CCc1nnc2ccc(-c3ccc(Cl)cc3)nn12)NCc1ccc(F)cc1Cl | -15.23%
CSc1cccc(NC(=O)Cn2nc3ccc(SC(C)(C)C)nn3c2=O)c1 | -15.09%
Cc1ccc(Sc2nccn3c(=O)n(CC(=O)Nc4ccc(F)c(Cl)c4)nc23)c(C)c1 | -11.17%
O=C(CSc1nnc2ccc(C(=O)Nc3cccc(F)c3)cn12)Nc1ccc(F)c(F)c1 | -3.04%
Cc1ccc(C)c(C(=O)CSc2nnc3c(=O)n(-c4ccc(F)c(F)c4)ccn23)c1 | -10.11%
CCOc1ccc(NC(=O)Cn2nc3ccc(-c4ccc(C)c(C)c4)nn3c2=O)cc1 | -10.52%
Cc1nnc2c(=O)n(CC(=O)NC3CCCC3)c3ccccc3n12 | -17.78%
CCOC(=O)c1ccccc1NC(=O)Cn1nc2ccc(C(=O)Nc3ccc(OC)cc3)cn2c1=O | -9.29%
COc1cccc(Oc2nccn3c(=O)n(CC(=O)NCc4cccs4)nc23)c1 | -9.44%
CC(C)c1ccc(NC(=O)Cn2nc3c(Sc4ccccc4)nccn3c2=O)cc1 | -7.48%
CCc1nnc2c(S(=O)(=O)N(Cc3cccc(F)c3)c3cccc(C)c3)cccn12 | -1.17%
COc1ccc(NC(=O)Cn2nc3c(Sc4cccc(C)c4)nccn3c2=O)cc1Cl | -20.89%

Compound | Inhibition
Cc1ccc(Oc2nccn3c(=O)n(CC(=O)Nc4ccccc4C(F)(F)F)nc23)cc1 | -7.72%
O=C(Cn1nc2ccc(Sc3cccc(F)c3)nn2c1=O)NCc1ccc(C(F)(F)F)cc1 | -8.13%
Cc1ccc(-c2cc3c4nn(CC(=O)Nc5ccc(C)c(Cl)c5)c(=O)n4ccn3n2)cc1C | -8.69%
C=Cc1ccc(CN(c2ccc(C(C)C)cc2)S(=O)(=O)c2cccn3cnnc23)cc1 | -17.09%
CC(C)CCNC(=O)CSc1nnc2c(=O)n(Cc3ccc(F)cc3)ccn12 | -7.36%
COC(=O)c1ccccc1NC(=O)Cn1nc2c(SC3CCCCC3)nccn2c1=O | -21.3%
CCCCc1ccc(NC(=O)CSc2nc3ccccc3n3c(CC)nnc23)cc1 | -16.72%
Cc1cccc(Oc2nccn3c(=O)n(CC(=O)NCCCc4ccccc4)nc23)c1C | -6.84%
O=S(=O)(Nc1ccc2c(c1)OCCO2)c1ccc2nncn2c1 | -7.84%
COc1cc(NC(=O)CSc2nnc3c(=O)n(-c4cccc(F)c4)ccn23)cc(OC)c1 | -8.34%
COc1ccccc1-n1ccn2c(=O)n(Cc3ccc(F)cc3Cl)nc2c1=O | -6.11%
CSc1ccc(CNC(=O)Cn2nc3c(N4CCN(c5ccccc5)CC4)nccn3c2=O)cc1 | -6.85%
CCc1nnc2c(S(=O)(=O)N(Cc3ccc(OC)c(F)c3)c3ccccc3)cccn12 | -3.11%
CCc1nnc2ccc(S(=O)(=O)N(Cc3cccc(OC)c3)c3cccc(F)c3)cn12 | -7.44%
Cc1ccccc1CN(c1ccc(Cl)cc1)S(=O)(=O)c1cccn2c(C)nnc12 | -9.98%
Cc1cccc(Oc2nc3ccccc3n3c(=O)n(CC(=O)Nc4ccc5c(c4)OCCO5)nc23)c1C | -31.77%
CCCN(C)c1nccn2c(=O)n(CC(=O)Nc3cccc(SC)c3)nc12 | -6.21%
CCc1nnc2c(=O)n(CC(=O)Nc3ccc(Br)cc3F)c3ccccc3n12 | -13.86%
O=c1c2sccc2n2c(=O)n(Cc3ccccc3Cl)nc2n1CCc1ccccc1 | -28.45%
